The values below come from PubChem BioAssay (NCATS).

Records with an inconclusive call do not appear. Active and inactive are the calls of the source. Unless noted, calls come from the whole dose curve; as a rule, active = well fitted curve in the direction sought with a large enough effect; inconclusive = small, poorly fitted or top-dose-only effect, or another doubt; inactive = no such curve, though single readings can be large; an effect the other way counts as inactive or inconclusive.

Experiment [1] deals with Aldehyde dehydrogenase, mitochondrial (Homo sapiens) (UniProt P05091). Briefly: qHTS for Inhibitors of the Aldehyde Dehydrogenase Family (ALDH2) Confirmatory screens (AID 2061303; active = well fitted inhibition curve with a large enough effect; title and protocol of this record describe different tests; note: nearly all actives have a fitted effect of over 45% in size). The settings on record: ALDH inhibition qHTS; series mostly up to 45.4 µM.
The target is the same in experiment [2]. Put plainly: qHTS for Inhibitors of the Aldehyde Dehydrogenase Family (ALDH2) Primary screen (AID 2061308). Note: nearly all actives have a fitted effect of over 55% in size. The settings on record: ALDH2 enzyme inhibition qHTS, 1536-well; series mostly up to 56 µM. In general terms: In qHTS, concentration-response curves come from the screen itself.
For experiment [3], the target named is Retinaldehyde dehydrogenase 3 (Homo sapiens) (UniProt P47895). Put plainly: qHTS for Inhibitors of the Aldehyde Dehydrogenase Family (ALDH1A3) Confirmatory screens (AID 2061311). Note: nearly all actives have a fitted effect of over 60% in size. The conditions noted are these: ALDH inhibition qHTS; series mostly up to 46 µM.
Experiment [4] deals with Retinal dehydrogenase 2 (Homo sapiens) (UniProt O94788). Briefly: qHTS for Inhibitors of the Aldehyde Dehydrogenase Family (ALDH1A2) Confirmation screens (AID 2061314). Note: nearly all actives have a fitted effect of over 65% in size. The settings on record: ALDH1A2 enzyme inhibition qHTS confirmation; series mostly up to 45.9 µM.
The target of experiment [5] is Aldehyde dehydrogenase 1A1 (Homo sapiens) (UniProt P00352). Put plainly: qHTS for Inhibitors of the Aldehyde Dehydrogenase Family (ALDH1A1) Confirmatory screens (AID 2061316). Note: nearly all actives have a fitted effect of over 65% in size. The settings on record: ALDH inhibition qHTS; series mostly up to 47.3 µM.
Experiment [6] concerns the target Retinaldehyde dehydrogenase 3 (Homo sapiens) (UniProt P47895). Briefly: qHTS for Inhibitors of the Aldehyde Dehydrogenase Family (ALDH1A3) Primary screen (AID 2061315). The settings on record: ALDH inhibition qHTS; series mostly up to 56 µM.
A short description of experiment [7]: BET inhibitor-based combinations targeting novel dependencies in MECOM-rearranged (r) AML: OCI-AML3 cell line (AID 2202232). Note: nearly all actives have a fitted effect of over 35% in size. The settings on record: CellTiter-Glo luminescence, 48 h; Potency: OCI-AML3 viability; series mostly up to 46 µM. Put shortly:
(§1)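 Here, 11-point titrations of each agent were applied to 500 seeded cells and incubated 48 hr; CellTiter-Glo signal, scaled against DMSO and empty wells, was integrated as AUC, then Z-scored within the individual line.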
(ATP-based viability assays read luminescence as a measure of living cells.)

Experiment [8] can be described thus: BET inhibitor-based combinations targeting novel dependencies in MECOM-rearranged (r) AML: MV-4-11 cell line (AID 2202233). Note: nearly all actives have a fitted effect of over 45% in size. The settings on record: MV-4-11 AML viability, CellTiter-Glo luminescence, 48 h; series mostly up to 46 µM. Put shortly: (§2)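 Normalized to DMSO and empty-well controls, the luminescence data from CellTiter-Glo after 48 hr drug exposure were fitted across 11 concentrations. Reported metrics are area under the dose-response curve and its Z-transformed form.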

The nature of experiment [9]: BET inhibitor-based combinations targeting novel dependencies in MECOM-rearranged (r) AML: HNT-34 cell line (AID 2202234). Note: nearly all actives have a fitted effect of over 35% in size. The settings on record: HNT-34 AML viability, CellTiter-Glo luminescence, 48 h; series mostly up to 46 µM. The method, boiled down: as §2
The nature of experiment [10]: BET inhibitor-based combinations targeting novel dependencies in MECOM-rearranged (r) AML: UCSD-AML1 cell line (AID 2202235). Note: nearly all actives have a fitted effect of over 40% in size. The conditions noted are these: UCSD-AML1 AML cells viability, CellTiter-Glo, 48 h; series mostly up to 46 µM. Put shortly: as §2
Experiment [11] in a line: BET inhibitor-based combinations targeting novel dependencies in MECOM-rearranged (r) AML: AML-194 cell line (AID 2202237; note: nearly all actives have a fitted effect of over 40% in size). The conditions noted are these: AML-194 (MECOM-r AML) viability, CellTiter-Glo, 48 h; series mostly up to 46 µM. The method, boiled down: as §1
Potency is the fitted concentration of half-maximal effect.

With `O=S(=O)(Nc1cc(O)cc2cccnc12)c1ccc(Cl)s1`, the Potency in experiment [1] is 8.96 µM (active); in experiment [2], 0.631 µM (active); in experiment [3], 0.504 µM (active); in experiment [4], 2.01 µM (active); in [5], 4 µM (active).

Consider `c1cn2cc(-c3ccc4cn[nH]c4c3)nc(Nc3ccc(N4CCOCC4)cc3)c2n1`, for which the Potency result in experiment [1], in experiment [2], in experiment [3], in [6] and in [5] was “inactive” throughout. The Potency in [7] was 5.25 µM (active); in [8] it was 1.66 µM (active); in experiment [9], 4.17 µM (active); in [10], 10.5 µM (active); in [11] it was 1.32 µM (active).

As for `O=S(=O)(Nc1ccc(O)c2ncccc12)c1ccccc1F`, the Potency was 4.49 µM (active) in experiment [1], 2.25 µM (active) in [3], 2.83 µM (active) in experiment [4] and 2.01 µM (active) in [5]. Moreover, the Potency result in [2] was “inactive”.

As to `O=C(Nc1ncc([N+](=O)[O-])s1)c1ccccc1O`, the Potency in experiment [1] was 28.2 µM (active); in experiment [3], 0.449 µM (active); in [6], 2 µM (active). For the same compound, the Potency entry in [2] is “inactive”.

As to `Cc1noc(C)c1N[S+](=O)([O-])c1ccc(NC(=O)Cc2ccc(Cl)c(Cl)c2)cc1`, the Potency in [1] is 7.08 µM (active); in [3], 6.31 µM (active). The Potency result in experiment [2] and in experiment [6] was “inactive” throughout.

Turning to `NC(=O)C1CCN(c2nc(-c3ccc4c(c3)OCCO4)cs2)CC1`, the Potency result in experiment [1], in experiment [2], in [4] and in [6] was “inactive” throughout.

Regarding `Cc1ccc(S(=O)(=O)c2ccc([N+](=O)[O-])cn2)cc1`, the Potency in [1] is 2 µM (active); in experiment [2], 2 µM (active); in [3] it was 4.47 µM (active); in [4], 1.13 µM (active); in experiment [5], 0.634 µM (active).

With `CNc1oc(-c2ccc3c(c2)OCCO3)nc1C#N`, the Potency result in experiment [1], in [2], in [4] and in experiment [6] was “inactive” throughout.

`O=C(c1ccc(-c2cnc3c(O)cccc3c2)cc1)N1CCNCC1`: the Potency entry in [1], in [2], in [4] and in experiment [6] was “inactive” each time.

`NC(=O)C1CCN(c2ncc(-c3cccc(N4CCCC4)c3)s2)CC1`: the Potency in experiment [1] was 12.7 µM (active); in experiment [3], 7.98 µM (active); in experiment [4] it was 11.3 µM (active); in [5], 3.57 µM (active). The Potency result in experiment [2] and in [6] was “inactive” throughout.

`CCOC(=O)c1c(-c2ccccc2)no[n+]1[O-]`: the Potency result in experiment [1], in [2], in experiment [3] and in experiment [6] was “inactive” in each case.

On to `Cc1ccc(-c2no[n+]([O-])c2C#N)cc1`, for which the Potency entry in experiment [1], in experiment [2], in [3] and in experiment [6] was “inactive” each time.

`Cc1noc(C)c1-c1ccc2ncnc(NCc3ccc(F)cc3)c2c1`: the Potency is 12.6 µM (active) in experiment [1], 12.6 µM (active) in [3] and 20.1 µM (active) in experiment [5]. Besides, the Potency result in experiment [2] and in [6] was “inactive” in each case.

With `Cc1c(Cl)cccc1NS(=O)(=O)c1cc2c(cc1F)NC(=O)CC2`, the Potency entry in [1], in experiment [2], in experiment [3], in experiment [6] and in experiment [5] was “inactive” throughout.

In the case of `NC(=O)C1CCN(c2nc(-c3ccc4occc(=O)c4c3)cs2)CC1`, the Potency entry in [1], in experiment [2], in [4] and in [6] was “inactive” throughout.

For the compound `N#CNC(=O)c1ccc(-n2cccc2/C=C2\NC(=O)N(CC(=O)Nc3cccc(F)c3)C2=O)cc1`, the Potency result in [1], in [2], in [3], in experiment [6] and in experiment [5] was “inactive” each time.

In the case of `Cc1nnc(CN(C)c2ncnc3ccc(-c4ccc5c(c4)OCO5)cc23)o1`, the Potency entry in [1], in experiment [2] and in experiment [6] was “inactive” each time. Moreover, the Potency in [3] was 20.1 µM (active); in experiment [5], 14.2 µM (active).

Consider `O=C1CCc2cc(S(=O)(=O)Nc3cc(F)cc(Cl)c3)c(F)cc2N1`, for which the Potency entry in [1], in [2], in [3], in [6] and in [5] was “inactive” each time.

In the case of `CCOC(=O)c1ccc(O)c2ncc(N3CCC(C(=N)N)CC3)cc12`, the Potency result in experiment [1], in experiment [2] and in experiment [5] was “inactive” each time. In experiment [3], the Potency is 8.96 µM (active).

On to `CC(=O)NC(c1ccco1)c1cc(Cl)c2ccc(N3CCCCC3)nc2c1O` (stereo not given), for which the Potency was 10.1 µM (active) in [1], 11.3 µM (active) in experiment [3], 1.59 µM (active) in experiment [4] and 2.25 µM (active) in [5]. Besides, the Potency result in [2] and in experiment [6] was “inactive” in each case.

As to `O=S1(=O)CCN(Cc2cc(NCC3CCOCC3)c3[nH]c(-c4ccccc4)cc3c2)CC1`, the Potency result in [1], in experiment [2] and in experiment [5] was “inactive” in each case. Also, in experiment [3], the Potency was 11.3 µM (active).

With `Cc1ccc(-c2cc(C(=O)Nc3cccc(S(N)(=O)=O)c3)c3ccccc3n2)cc1C`, the Potency entry in experiment [1], in experiment [2], in [4] and in experiment [6] was “inactive” each time.

With `COc1ccc(-c2csc(NC(=O)c3ccncc3NS(=O)(=O)c3ccc(C)cc3)n2)cc1`, the Potency result in experiment [1], in experiment [2], in experiment [3] and in experiment [6] was “inactive” in each case. The Potency in experiment [5] was 22.5 µM (active).

Regarding `S=C(Nc1ccccn1)c1ccccn1`, the Potency was 28.3 µM (active) in experiment [1], 11.2 µM (active) in experiment [2], 6.34 µM (active) in experiment [3] and 5.65 µM (active) in [5].

As to `CCc1nc2c(sc3nc4c(cc32)COC(C)(C)C4)c(=O)n1Cc1ccco1`, the Potency in experiment [1] was 6.34 µM (active); in [3] it was 7.98 µM (active); in experiment [4], 7.12 µM (active); in experiment [5], 0.634 µM (active). Further, the Potency result in experiment [2] is “inactive”.

As to `O=c1[nH]c(CN2CCOCC2)nc2sc3c(c12)CCC3`, the Potency result in experiment [1], in experiment [2], in [6] and in experiment [5] was “inactive” each time. In addition, the Potency in experiment [3] is 11.3 µM (active).
